Among the data in ChEMBL document CHEMBL3988442, “University of Dundee, Small-Polar-MMV Screening Library” (2021) are Percent Effect values, retold here.

For some assays here: Results with a measured potency or affinity are listed apart.

Set-up in all cases: scale not given: direction of the effect not stated beside the values
For experiment [1], the target named is Protein translocase subunit SecA (Escherichia coli (strain K12)) (UniProt P10408). Put plainly: Assay to Identify E. coli SecA ATPase Inhibitors. The format is functional. The following applies: 30 µM.
The target of experiment [2] is T1, Ubiquitin-activating enzyme e1, putative (Leishmania donovani (strain BPK282A1)) (UniProt E9BSI1).
T1 sequence (whole entry): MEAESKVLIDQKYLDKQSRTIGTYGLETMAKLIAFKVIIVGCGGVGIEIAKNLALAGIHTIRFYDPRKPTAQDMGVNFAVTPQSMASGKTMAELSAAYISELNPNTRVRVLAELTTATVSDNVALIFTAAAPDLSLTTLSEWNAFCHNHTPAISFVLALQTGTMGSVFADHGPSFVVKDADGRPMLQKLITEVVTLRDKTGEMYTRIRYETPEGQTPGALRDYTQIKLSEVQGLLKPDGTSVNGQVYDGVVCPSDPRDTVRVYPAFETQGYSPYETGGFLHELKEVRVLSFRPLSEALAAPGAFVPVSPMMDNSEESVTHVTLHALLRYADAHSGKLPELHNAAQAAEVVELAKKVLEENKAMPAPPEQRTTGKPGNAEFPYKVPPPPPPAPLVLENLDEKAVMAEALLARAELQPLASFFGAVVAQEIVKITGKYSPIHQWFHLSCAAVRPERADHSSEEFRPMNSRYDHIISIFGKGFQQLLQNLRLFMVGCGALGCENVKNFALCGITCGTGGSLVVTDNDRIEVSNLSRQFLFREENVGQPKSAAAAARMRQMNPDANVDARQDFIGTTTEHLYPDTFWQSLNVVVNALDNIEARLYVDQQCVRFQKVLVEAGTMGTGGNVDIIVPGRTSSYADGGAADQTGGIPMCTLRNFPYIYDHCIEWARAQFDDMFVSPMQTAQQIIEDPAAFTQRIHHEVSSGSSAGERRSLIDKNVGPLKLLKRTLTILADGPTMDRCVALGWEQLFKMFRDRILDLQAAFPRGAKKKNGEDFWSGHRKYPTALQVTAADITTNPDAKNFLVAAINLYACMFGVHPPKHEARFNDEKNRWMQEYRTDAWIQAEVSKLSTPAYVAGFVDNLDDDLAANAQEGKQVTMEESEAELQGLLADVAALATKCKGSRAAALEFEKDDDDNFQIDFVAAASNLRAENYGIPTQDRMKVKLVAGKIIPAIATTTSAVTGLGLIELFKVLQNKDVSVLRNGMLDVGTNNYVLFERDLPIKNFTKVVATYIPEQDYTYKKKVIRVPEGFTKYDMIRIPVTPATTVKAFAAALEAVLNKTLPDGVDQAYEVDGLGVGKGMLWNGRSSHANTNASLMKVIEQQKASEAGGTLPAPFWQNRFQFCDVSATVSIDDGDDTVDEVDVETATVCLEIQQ
Nature of the experiment: Leishmania donovani Ubiquitin Activating Enzyme (LdE1). It counts as functional. Particulars: 30 µM.

Experiment [3] concerns the target AMP-activated protein kinase, AMPK (Homo sapiens) (UniProt P54646+O43741+P54619+Q9UGJ0+Q9Y478+Q13131+Q9UGI9). Nature of the experiment: AMP-dependent Kinase enzyme assay. An in vitro enzyme assay that detects ADP turnover that is directly proportional to AMPK activity. This uses naive AMPK that is activated during the assay with MK-8722. The format is functional. Particulars: 30 µM.

Experiment [4] deals with Sialic acid-binding Ig-like lectin 9 (Homo sapiens) (UniProt Q9Y336). Put plainly: Hs-Siglec9 ALPHAscreen SOP 20170721. The following applies: 10 µM.
Another experiment deals with Trypanosoma cruzi. Nature of the experiment: Trypanosoma cruzi phosphomannomutase and mannose-1-phosphate guanylyltransferase assay. The format is functional. The following applies: 10 µM.
The target of experiment [5] is T2, Arginase-2, mitochondrial (Homo sapiens) (UniProt P78540).
T2 sequence (whole entry): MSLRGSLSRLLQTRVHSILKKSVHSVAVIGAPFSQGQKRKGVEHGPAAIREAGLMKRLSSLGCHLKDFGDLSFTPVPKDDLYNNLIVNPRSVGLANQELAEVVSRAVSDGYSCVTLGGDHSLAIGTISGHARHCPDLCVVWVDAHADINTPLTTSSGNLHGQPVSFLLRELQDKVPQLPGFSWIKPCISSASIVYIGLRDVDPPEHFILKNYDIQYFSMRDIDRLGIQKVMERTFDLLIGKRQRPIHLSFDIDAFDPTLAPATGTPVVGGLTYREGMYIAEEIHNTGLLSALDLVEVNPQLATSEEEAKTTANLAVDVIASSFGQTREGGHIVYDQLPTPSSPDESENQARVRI
Put plainly: in vitro enzyme assay to detect the production of urea directly proportional to the activity of Arginase II. Note: in the data most compounds retested in dose-response had high values. Particulars: 33.3 µM. The format is functional.

For experiment [6], the target named is T3, Proteasome subunit beta (Trypanosoma cruzi) (UniProt O96673).
T3 sequence (whole entry): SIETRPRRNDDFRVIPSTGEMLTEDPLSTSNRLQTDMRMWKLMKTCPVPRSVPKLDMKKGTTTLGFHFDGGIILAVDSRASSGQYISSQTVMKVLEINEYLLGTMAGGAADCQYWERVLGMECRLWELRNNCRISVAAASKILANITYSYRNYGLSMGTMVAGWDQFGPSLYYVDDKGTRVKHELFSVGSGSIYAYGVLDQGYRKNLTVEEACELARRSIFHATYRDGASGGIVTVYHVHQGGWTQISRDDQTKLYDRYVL
Put plainly: Trypanosoma cruzi proteasome chymotrypsin-like activity (TcProtChymo) assay. Note: in the data most compounds retested in dose-response had high values. The following applies: 9.37 µM. It counts as functional.

The species entered for another experiment is Homo sapiens. Put plainly: To identify inhibition of the IFN signalling (Jak-Stat) pathway via expression of an eGFP reporter gene under the control of an IFN-stimulated response element (ISRE) containing MxA promoter. It counts as functional. The following applies: 30 µM. (In general: Reporter assays use an easily measured gene product as a stand-in for the process of interest.)

In experiment [7] the target is T4, Tyrosyl-tRNA synthetase, putative (Trypanosoma cruzi (strain CL Brener)) (UniProt Q4DSP6).
T4 sequence (whole entry): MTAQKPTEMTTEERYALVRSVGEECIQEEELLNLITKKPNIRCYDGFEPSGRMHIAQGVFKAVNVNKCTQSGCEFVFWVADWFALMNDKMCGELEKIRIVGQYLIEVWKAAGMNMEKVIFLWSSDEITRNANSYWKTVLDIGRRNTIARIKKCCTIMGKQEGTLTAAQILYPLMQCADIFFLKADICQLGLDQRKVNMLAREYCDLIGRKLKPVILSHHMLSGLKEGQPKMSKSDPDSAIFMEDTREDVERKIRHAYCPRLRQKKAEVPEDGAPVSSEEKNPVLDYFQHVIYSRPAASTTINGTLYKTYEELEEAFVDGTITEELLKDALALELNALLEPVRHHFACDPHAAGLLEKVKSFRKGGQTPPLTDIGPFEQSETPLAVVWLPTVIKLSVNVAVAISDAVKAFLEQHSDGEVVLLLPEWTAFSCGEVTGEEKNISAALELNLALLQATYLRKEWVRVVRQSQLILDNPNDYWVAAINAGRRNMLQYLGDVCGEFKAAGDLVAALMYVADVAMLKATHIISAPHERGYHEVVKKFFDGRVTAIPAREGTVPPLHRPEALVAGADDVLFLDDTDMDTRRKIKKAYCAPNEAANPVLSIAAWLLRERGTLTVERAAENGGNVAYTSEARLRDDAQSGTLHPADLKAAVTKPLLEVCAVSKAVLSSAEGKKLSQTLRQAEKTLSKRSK
Nature of the experiment: Trypanosoma cruzi tyrosyl tRNA synthetase (TcYRS) _High Tyrosine SOP. Note: in the data most compounds retested in dose-response had high values. Particulars: 30 µM. The format is functional.

The target of experiment [8] is T4, Tyrosyl-tRNA synthetase, putative (Trypanosoma cruzi (strain CL Brener)). Nature of the experiment: Trypanosoma cruzi tyrosyl tRNA synthetase (TcYRS) SOP. The following applies: 30 µM. It counts as functional.
Experiment [9] addresses Chromo domain-containing protein 1 (Saccharomyces cerevisiae (strain ATCC 204508 / S288c) (Baker's yeast)) (UniProt P32657). Put plainly: ScCHD-1 Enzyme Inhibition Assay. Note: in the data most compounds retested in dose-response had high values. Particulars: 30 µM. The format is functional.

Protein translocase subunit SecA (Escherichia coli (strain K12)), sequence (P10408 whole entry): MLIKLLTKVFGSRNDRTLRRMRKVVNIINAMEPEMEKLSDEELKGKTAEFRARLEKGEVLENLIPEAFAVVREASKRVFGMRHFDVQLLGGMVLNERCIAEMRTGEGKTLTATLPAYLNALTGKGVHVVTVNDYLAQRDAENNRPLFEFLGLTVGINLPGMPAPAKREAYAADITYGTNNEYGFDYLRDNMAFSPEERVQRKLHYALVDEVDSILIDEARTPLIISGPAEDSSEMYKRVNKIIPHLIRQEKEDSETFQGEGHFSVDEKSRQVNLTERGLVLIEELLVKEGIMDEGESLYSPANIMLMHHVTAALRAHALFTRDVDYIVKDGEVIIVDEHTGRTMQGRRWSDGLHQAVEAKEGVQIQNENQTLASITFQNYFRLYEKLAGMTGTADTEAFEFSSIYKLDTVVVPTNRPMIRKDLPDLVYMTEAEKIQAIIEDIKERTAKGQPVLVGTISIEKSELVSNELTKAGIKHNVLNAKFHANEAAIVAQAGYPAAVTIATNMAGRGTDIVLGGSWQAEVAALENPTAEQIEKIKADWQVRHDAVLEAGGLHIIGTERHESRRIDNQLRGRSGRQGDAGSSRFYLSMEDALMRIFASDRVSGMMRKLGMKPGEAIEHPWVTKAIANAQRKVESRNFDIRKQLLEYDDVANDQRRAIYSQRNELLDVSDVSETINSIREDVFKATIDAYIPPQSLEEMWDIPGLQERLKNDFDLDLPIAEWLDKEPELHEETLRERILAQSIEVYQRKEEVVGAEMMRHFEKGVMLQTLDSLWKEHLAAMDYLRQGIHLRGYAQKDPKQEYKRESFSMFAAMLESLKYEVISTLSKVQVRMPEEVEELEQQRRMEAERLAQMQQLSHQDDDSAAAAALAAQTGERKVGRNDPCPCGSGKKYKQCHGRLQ
Chromo domain-containing protein 1 (Saccharomyces cerevisiae (strain ATCC 204508 / S288c) (Baker's yeast)), sequence (P32657 whole entry, the tested form may be a part): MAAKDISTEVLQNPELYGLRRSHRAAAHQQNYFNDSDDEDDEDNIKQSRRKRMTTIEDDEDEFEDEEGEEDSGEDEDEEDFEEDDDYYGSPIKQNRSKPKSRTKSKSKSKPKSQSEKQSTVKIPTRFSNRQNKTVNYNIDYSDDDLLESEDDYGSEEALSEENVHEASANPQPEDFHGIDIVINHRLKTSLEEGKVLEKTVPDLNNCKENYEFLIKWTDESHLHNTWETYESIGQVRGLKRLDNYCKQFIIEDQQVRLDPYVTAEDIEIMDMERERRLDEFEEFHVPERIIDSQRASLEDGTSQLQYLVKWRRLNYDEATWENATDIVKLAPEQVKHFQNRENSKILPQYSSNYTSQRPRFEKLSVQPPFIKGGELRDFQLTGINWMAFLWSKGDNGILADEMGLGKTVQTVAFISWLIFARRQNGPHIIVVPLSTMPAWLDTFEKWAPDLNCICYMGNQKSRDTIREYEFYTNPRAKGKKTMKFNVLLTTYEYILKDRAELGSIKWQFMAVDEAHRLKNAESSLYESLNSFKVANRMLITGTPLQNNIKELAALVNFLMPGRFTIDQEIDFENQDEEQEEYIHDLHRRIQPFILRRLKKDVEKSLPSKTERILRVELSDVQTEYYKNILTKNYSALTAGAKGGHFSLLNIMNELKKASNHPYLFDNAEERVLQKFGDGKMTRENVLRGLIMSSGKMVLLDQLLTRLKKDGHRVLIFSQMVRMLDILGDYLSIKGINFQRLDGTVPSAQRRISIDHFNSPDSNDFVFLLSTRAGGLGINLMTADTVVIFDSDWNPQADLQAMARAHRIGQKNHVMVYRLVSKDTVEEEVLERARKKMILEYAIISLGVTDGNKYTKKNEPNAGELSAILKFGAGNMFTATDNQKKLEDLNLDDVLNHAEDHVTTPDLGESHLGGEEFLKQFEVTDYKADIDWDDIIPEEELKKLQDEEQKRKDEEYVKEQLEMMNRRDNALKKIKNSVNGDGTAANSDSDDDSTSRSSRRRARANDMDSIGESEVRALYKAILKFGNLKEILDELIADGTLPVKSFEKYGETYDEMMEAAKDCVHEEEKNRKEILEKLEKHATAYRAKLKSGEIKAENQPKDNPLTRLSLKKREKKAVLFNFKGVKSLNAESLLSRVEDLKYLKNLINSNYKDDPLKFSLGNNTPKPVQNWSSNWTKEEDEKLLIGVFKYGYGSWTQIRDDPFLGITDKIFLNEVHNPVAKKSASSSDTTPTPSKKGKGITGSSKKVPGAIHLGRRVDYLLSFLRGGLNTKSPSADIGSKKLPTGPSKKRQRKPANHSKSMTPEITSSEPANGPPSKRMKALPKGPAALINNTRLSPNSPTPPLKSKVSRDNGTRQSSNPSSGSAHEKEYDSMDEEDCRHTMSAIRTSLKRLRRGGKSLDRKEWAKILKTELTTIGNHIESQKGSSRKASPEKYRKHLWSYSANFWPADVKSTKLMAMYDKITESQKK
Sialic acid-binding Ig-like lectin 9 (Homo sapiens), sequence (Q9Y336 whole entry): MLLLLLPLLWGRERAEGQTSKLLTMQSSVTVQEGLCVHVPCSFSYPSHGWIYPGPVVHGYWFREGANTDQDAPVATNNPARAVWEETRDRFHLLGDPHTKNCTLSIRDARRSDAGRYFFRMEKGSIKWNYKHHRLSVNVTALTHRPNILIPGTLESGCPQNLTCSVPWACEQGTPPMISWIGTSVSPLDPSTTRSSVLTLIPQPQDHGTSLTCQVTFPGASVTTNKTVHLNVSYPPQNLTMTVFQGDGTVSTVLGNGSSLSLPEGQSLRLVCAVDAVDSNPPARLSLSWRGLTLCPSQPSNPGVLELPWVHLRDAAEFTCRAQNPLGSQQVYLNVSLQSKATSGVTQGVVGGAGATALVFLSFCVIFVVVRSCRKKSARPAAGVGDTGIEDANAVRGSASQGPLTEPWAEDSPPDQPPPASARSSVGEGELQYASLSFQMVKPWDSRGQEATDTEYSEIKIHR

Consider `O=C1C[C@H]2[C@@H](CCN2C(=O)c2ccccc2)N1CCN1CCOCC1`, for which the Percent Effect was -2.13% in experiment [1]; -2.74% in [2]; 0.783% in [3]; 2.27% in experiment [4]; 0.794% with Trypanosoma cruzi; -2% in experiment [5]. The Percent Effect in experiment [6] was 2.48%; in the experiment filed under Homo sapiens it was 0.931%; in [7] it was 2.08%; in [8], -1.24%; in experiment [9], -3.6%.

As to `COCCO[C@@H]1C[C@H]2CN(C(=O)c3cnccn3)CCN2C1`, the Percent Effect in experiment [1] was -2.84%; in [2], 5.33%; in experiment [3], -0.698%; in experiment [4] it was 4.55%; in the experiment with Trypanosoma cruzi, -0.965%; in experiment [5] it was -39.6%. In addition, the Percent Effect in experiment [6] was 4.79%; in the experiment listed under Homo sapiens it was -8.37%; in [7], 0%; in experiment [8] it was -15%; in experiment [9] it was -3.81%.

For the compound `Cn1cc(Br)c(=O)c(NS(=O)(=O)c2ccc(F)cc2)c1`, the Percent Effect in [1] was -0.436%; in experiment [2], 2.7%; in experiment [3], -1.93%; in experiment [4], 10.6%; in the experiment with Trypanosoma cruzi, 5.41%; in experiment [5], -0.476%. The Percent Effect in [6] was 10.5%; in the experiment listed under Homo sapiens, 2.64%; in experiment [7], 2.65%; in experiment [8] it was 12.2%; in experiment [9], -2.91%.

For `c1cc(CNCC2CNc3ccnn3C2)cc(N2CCCCC2)n1` (stereo not given), the Percent Effect in [1] is -3.28%; in experiment [2], 19%; in experiment [3] it was -11.8%; in [4], -8.9%; in the experiment on Trypanosoma cruzi, 13%; in experiment [5] it was -2.8%. The Percent Effect is 27.1% in experiment [6]; 1.88% in the experiment listed under Homo sapiens; 13.5% in experiment [7]; 22.8% in experiment [8]; -27.6% in experiment [9].

Take `O=C(NCc1cccnc1)C1=NN(c2ccccc2)C(=O)CN1`: the Percent Effect was -0.966% in [1]; 18.9% in [2]; 8.77% in experiment [3]; 14.9% in experiment [4]; 0.293% with Trypanosoma cruzi; 26.1% in experiment [5]. For the same compound, the Percent Effect is 15% in experiment [6]; -2.67% in the experiment listed under Homo sapiens; 6.45% in experiment [7]; 18.5% in experiment [8]; -8.57% in [9].

On to `CN1CCN(Cc2ccccc2CNC(=O)c2ccc(Br)cc2)CC1`, for which the Percent Effect in experiment [1] was -4.93%; in experiment [2], 8.11%; in experiment [3] it was -2.99%; in [4] it was 8.77%; in the experiment with Trypanosoma cruzi, 0.0978%; in experiment [5], 1.24%. Besides, the Percent Effect was 5.92% in experiment [6]; -4.85% in the experiment listed under Homo sapiens; 3.23% in experiment [7]; 16.1% in experiment [8]; -1.46% in experiment [9].

With `CCc1noc(C(C)N2CCN(Cc3ncc(C(C)(C)C)o3)CC2)n1` (stereo not given), the Percent Effect in [1] is 1.4%; in experiment [2], 28.9%; in experiment [3] it was -4.2%; in experiment [4] it was -2.15%; in the experiment on Trypanosoma cruzi, -3.38%; in experiment [5], 0.383%. Moreover, the Percent Effect in [6] is 15%; in the experiment filed under Homo sapiens, 26%; in experiment [7] it was 3.43%; in experiment [8], 9.76%; in experiment [9] it was -10.7%.

`CS(=O)(=O)NCCCN1CCCC1c1ccccc1` (stereo not given): the Percent Effect was -4.36% in [1]; 5.06% in experiment [2]; -1.23% in experiment [3]; 6.79% in [4]; 1.42% in the experiment with Trypanosoma cruzi; 3.04% in experiment [5]. The Percent Effect in [6] was 3.03%; in the experiment filed under Homo sapiens it was -31.1%; in [7], 7.39%; in [8], 13.9%; in [9], -5.84%.

As to `COCCO[C@@H]1CCN(C(=O)c2ccc(C)o2)[C@@H]1Cc1cnn(C)c1`, the Percent Effect in [1] was -5.35%; in [2], -2.7%; in experiment [3], -1.64%; in experiment [4] it was -4.98%; in the experiment with Trypanosoma cruzi, -2.54%; in experiment [5] it was -2.08%. Moreover, the Percent Effect in experiment [6] was 7.69%; in the experiment filed under Homo sapiens, -13%; in [7], 0.99%; in experiment [8], -1.22%; in experiment [9], 4.49%.

Consider `Cc1ccccc1[C@@H]1CN(C(=O)c2ccc3[nH]nnc3c2)C[C@H]1C(=O)O`, for which the Percent Effect in experiment [1] is -4.25%; in experiment [2] it was -11%; in experiment [3], 4.06%; in experiment [4], 1.72%; in the experiment on Trypanosoma cruzi, -5.75%; in experiment [5], 0.399%. Besides, the Percent Effect is 8.65% in experiment [6]; 2.78% in the experiment listed under Homo sapiens; 3.12% in experiment [7]; 3.7% in experiment [8]; 2.93% in [9].
